A selection: hits, their analogues and other compounds. The true share with any hit is near 0.74%.
RECQ1 inh – RECQ1 (human) helicase inhibition; Potency, µM (titrated, usually from 57.3 µM), for inactives: at the highest dose activity, negative = inhibition, hits mostly inhibitors; P46063; RECQ1 DNA unwinding, red fluorescence kinetic read; 240,000 compounds, 0.54% hits;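 note: plate controls were vehicle for no effect and no enzyme for full effect; nearly all actives have a fitted effect of over 30% in size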
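RECQ1T1 50 nM; forked duplex (20 bp + 30-nt ss tails) 200 nM, ATP 2 mM final; pH 8.0, 2 mM MgCl2, 2.5 ug/ml poly(dI-dC); 15 min compound preincubation; discontinuous kinetic read over 2 h at RT.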
FEN1 inh-1 – inhibitors of human flap endonuclease 1; Recombinant FEN1 flap cleavage, fluorescence, 15 min; 390,000 compounds, 0.35% hits; Potency, µM (top dose mostly 114 µM), without a hit: at the top dose activity change, negative = inhibition, actives largely listed as inhibitors; P39748; note: % is set by controls: 0 for no effect and ±100 for the full control effect; nearly all actives have a fitted effect of over 65% in size
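Read-out was taken twice, immediately and after 15 min, following addition of 50 nM substrate to 10 nM FEN1 that had sat with test compound for 15 min at room temperature. Curves came from a four-parameter Hill model.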
PGK inhibitor – blocks T. brucei phosphoglycerate kinase; P07378; PGK/GAPDH coupled, Kinase-Glo luminescence, 60 min; Potency, µM (series often up to 57.5 µM), inactives show at the highest dose activity change, negative = inhibition, usual class: inhibitors; 380,000 compounds, 0.043% hits; AID 602233; note: % is set by controls: 0 for no effect and ±100 for the full control effect; nearly all actives have a fitted effect of over 60% in size
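Recombinant glycosomal PGK reaction used 1,3-bisphosphoglycerate generated in-well by GAPDH (100nM final) in 100mM TEA pH 7.6, 5mM MgCl2, 0.01% Tween-20. After 60 minutes at room temperature, ATP was read by Kinase-Glo Plus luminescence end-point.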
BLM helicase inh – Bloom syndrome helicase (human) inhibition. recombinant BLM DNA unwinding, fluorescence dequenching. Potency, µM (highest dose often 56.1 µM), inactives show at the highest dose activity change, negative = inhibition, usual class: inhibitors. 350,000 compounds, 0.2% hits. AID 2528. P54132;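 note: plate controls were vehicle for no effect and no enzyme for full effect; nearly all actives have a fitted effect of over 35% in size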
APE1 inh – inhibitors of human APE1 endonuclease; recombinant APE1, TAMRA/BHQ-2 abasic DNA cleavage fluorescence; Potency, µM (top dose mostly 65.8 µM), without a hit: top-dose activity change, negative = inhibition, hits mostly inhibitors; 350,000 compounds, 0.35% hits; AID 2517;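 note: plate controls were vehicle for no effect and reference inhibitor for full effect; nearly all actives have a fitted effect of over 55% in size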
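Compound pre-exposure to 0.75 nM APE1, 15 min at ambient temperature. Reaction initiated with 50 nM TAMRA/BHQ-2 THF substrate, read immediately in kinetic mode, 525 nm excitation, 598 nm emission.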
FEN1 inh-2 – confirmation of human FEN1 inhibitors | shares compounds with FEN1 inh-1 | FEN1 flap cleavage, TAMRA/BHQ2 fluorogenic DNA substrate | Potency, µM, most hits filed as inhibitors | 880 compounds, 79% hits; note: nearly all actives have a fitted effect of over 60% in size
The depositor's hits bear a star; i = inactive; ? = inconclusive; · = not tested or not shown. Calls come from the whole dose curve; as a rule, active = well fitted curve in the direction sought with a large enough effect; inconclusive = small, poorly fitted or top-dose-only effect, or another doubt; inactive = no such curve, though single readings can be large; an effect the other way counts as inactive or inconclusive. Potency is the fitted concentration of half-maximal effect.

SMILES | RECQ1 inh | FEN1 inh-1 | PGK inhibitor | BLM helicase inh | APE1 inh | FEN1 inh-2
Cn1c(N)c(C(=O)CSc2nnc(-c3c[nH]c4ccccc34)n2C2CC2)c(=O)[nH]c1=O | · | 20µM* | -17.0% | · | ? | 42.6*
CN(C)CCNc1ccc(CO)c2sc3ccc(O)cc3c(=O)c12 | · | 22.4µM* | -9.6% | · | · | 16.9*
O=C(O)/C(=C\c1cccc(F)c1)c1ccc(S(=O)(=O)N2CCCC2)s1 | · | 0.4% | -12.5% | · | -12.5% | ·
O=C(O)Cc1c[nH]c2ccccc12 | · | 2.5% | 5.8% | · | · | ·
CCn1cc(C(=O)O)c(=O)c2cc(F)c(N/N=C/c3ccccc3[N+](=O)[O-])cc21 | -7.3% | -20.0% | 0.7% | -10.0% | 0.8% | 7.57*
CCC(Sc1nc2ccsc2c(=O)n1Cc1ccc(C(=O)O)cc1)C(=O)Nc1ccc(C)c(Cl)c1 (stereo not given) | · | ? | -17.9% | -10.0% | -4.9% | ?
Cc1ccsc1/C=N/NC(=O)C(N)=O | -4.8% | 15.8µM* | -0.1% | -2.5% | -1.6% | ?
CN1CCN(C2=CC3=CC(=C(C#N)C#N)CCC3CC2)CC1 (stereo not given) | -9.9% | -7.9% | -4.8% | -26.6% | -1.2% | ·
COc1cc2cc3c(N)c(C(=O)Nc4sc(C)c(C)c4C#N)sc3nc2cc1OC | 10µM* | 50.1µM* | · | 31.6µM* | 12.6µM* | 42.6*
CCOC(=O)C1=C(C)N=c2s/c(=C/c3ccc(OCC(=O)O)cc3)c(=O)n2C1c1ccc(F)cc1 (stereo not given) | · | ? | -25.2% | -7.0% | -40.3% | 84.9*
COC(=O)COc1ccc(NC(=O)c2ccco2)cc1 | 0.0% | 1.6% | i | -1.5% | -1.1% | ·
CN1CCc2c(sc(/N=C/c3c[nH]c4ccccc34)c2C#N)C1 | ? | ? | -0.6% | 3.6% | -5.7% | ?
O=C(COC(=O)Cc1ccccc1[N+](=O)[O-])NCc1ccc(Cl)cc1 | 0.2% | -1.4% | i | 1.4% | 1.2% | ·
CCOC(=O)c1cnc2c(cnn2C)c1NCc1ccc(OC)cc1 | -3.8% | -1.1% | -14.6% | -4.5% | -4.6% | ·
CC(C)n1c(-c2ccc(C(C)(C)C)cc2)n[nH]c1=S | -14.5% | 11.4% | 0.3% | -4.6% | -2.2% | ·
COc1ccc2cc3[n+](cc2c1OC)CCc1cc2c(cc1-3)OCO2 | 26.4% | ? | 5.4% | 157.0% | -6.1% | ?
CN(C)/C=C1\SC(=S)N(c2ccc(Br)cc2)C1=O | 31.6µM* | ? | 0.8% | 4.0% | 28.2µM* | 33.8*
Cc1nn(CC(=O)Nc2ccc3c(c2)OCO3)c(C)c1Cl | · | 2.8% | -3.6% | -2.4% | -4.7% | ·
O=C(Cc1ccccc1)NC(c1ccco1)c1cc(Cl)c2cccnc2c1O (stereo not given) | · | · | · | · | · | 30.1*
O=C(N1CCCCCC1)N1CCN(C(=O)N2CCCCC2)CC1 | i | -2.4% | -8.9% | -1.9% | -1.7% | ·
O=S(=O)(O)c1cc(Cl)cc(N=Nc2ccc(O)cc2O)c1O | · | 56.2µM* | ? | · | · | 84.9*
CC(C)(C)NC(=O)COc1ccc(CNCc2ccccn2)cc1 | i | 6.1% | -5.1% | -7.4% | -1.4% | ·
COc1ccc(-n2cccc2/C=C2/NC(=O)N(c3cccc(Cl)c3)C2=O)cc1 | -7.7% | 2.3% | -1.6% | 3.5% | -0.2% | ·
Cc1cc(C)c2nc3nc(C)c(C)cc3c(N)c2c1 | i | 44.7µM* | 2.9% | 185.5% | -4.6% | 23.9*
Cc1csc(N=Cc2ccc([N+](=O)[O-])o2)n1 | · | · | -13.2% | · | · | 30.1*
SMILES | RECQ1 inh | FEN1 inh-1 | PGK inhibitor | BLM helicase inh | APE1 inh | FEN1 inh-2
CC(=O)N1CCN(c2nc(-c3ccco3)c3c(c2C#N)CC(C)(C)SC3)CC1 | -4.1% | -0.4% | -9.3% | -8.4% | 1.2% | ·
CCn1c(CNC(=O)C2CCCCC2)cc2ccccc21 | · | 23.0% | 1.4% | -1.5% | 8.8% | ·
Cc1ccc(CNC(=O)C2CC3Cn4c(nc5cc6ccccc6cc54)C3N2C)o1 (stereo not given) | i | 10.4% | -0.6% | -7.9% | 1.2% | ·
c1ccc(-c2nc(-n3ccnc3)nc(-n3ccnc3)n2)cc1 | -7.4% | ? | -5.3% | 81.5% | 8.6% | 42.6*
CCC1=NN2C(=N)/C(=C/c3cc(C)n(Cc4ccccc4)c3C)C(=O)N=C2S1 | -19.6% | -15.9% | -1.4% | -8.9% | -4.9% | ·
CC(C)c1cc(C(=O)Nc2sc3c(c2C#N)CCC3)no1 | i | 1.4% | 3.9% | -4.3% | -5.2% | ·
C=CCNC(=O)CSc1nc2cc(C(=O)OCC)ccc2n1CC | -14.8% | 3.1% | -2.0% | 2.2% | -6.5% | ·
O=C(CN(c1ccccc1Cl)S(=O)(=O)c1ccccc1)N/N=C/c1ccccc1C(=O)O | -5.5% | -4.9% | 3.9% | -2.3% | -3.4% | ·
COCCN(C(=O)COC(=O)c1cc2c(s1)CCC2)c1c(N)n(Cc2ccccc2)c(=O)[nH]c1=O | · | 39.8µM* | ? | · | 0.752µM* | 75.7*
CCOC(=O)c1cnc2c(ccc3ccccc32)c1NCCCN(C)C | · | 50.1µM* | -6.8% | 110.3% | -30.7% | 37.9*
O=C(c1ccc2c(=O)n(CCc3ccccc3)c(=O)[nH]c2c1)N1CCN(c2ccccc2)CC1 | · | -0.2% | -5.3% | -4.8% | 14.1% | ·
NS(=O)(=O)c1ccc(CCNC(=S)Nc2ccc(F)cc2)cc1 | i | 14.4% | -7.0% | -2.5% | -2.3% | ·
CN(C)CCCNc1ncnc2sc(-c3ccccc3)cc12 | 9.8% | ? | i | 38.7% | -5.0% | ?
COc1ccc(/C=C/c2cc(O)cc(O[C@H]3OC(CO)C(O)C(O)C3O)c2)cc1 (stereo not given in full) | -1.4% | · | · | -4.2% | -0.2% | ·
COc1ccc(-n2nnnc2SCC(=O)NC(=O)Nc2ccc3c(c2)OCCO3)cc1 | -10.9% | -0.5% | -5.0% | -7.9% | -3.9% | ·
COc1cc(/C=C/C=C2/CC/C(=C/C=C/c3ccc(O)c(OC)c3)C2=O)ccc1O | · | 39.8µM* | ? | · | · | 42.6*
O=C(CSc1nnc(-c2ccc(O)cc2)o1)N1CCOCC1 | -5.1% | -0.3% | -0.3% | -0.5% | -0.1% | ·

Screens: PubChem BioAssay, National Center for Advancing Translational Sciences (NCATS)
